Assay results as given in the supplement of paper PMC11732987, “Enantioselective OTUD7B fragment discovery through chemoproteomics screening and high-throughput optimisation” (Communications Chemistry, 2025).

How the values were obtained:
Assay in all cases: log2 ratio of Biotin-Ahx-Ub-VS probe labelling (fragment/DMSO); higher = less target engagement (more negative = stronger competition), active = hit call of the paper (q ≤ 0.05, log2 ratio ≤ -1)
Conditions in all cases: compound concentration: 200 uM; treatment time: 3 h
USP34 = USP34 (UniProt Q70CQ2)
Sequence of USP34 (Q70CQ2 whole entry, the tested form may be a part): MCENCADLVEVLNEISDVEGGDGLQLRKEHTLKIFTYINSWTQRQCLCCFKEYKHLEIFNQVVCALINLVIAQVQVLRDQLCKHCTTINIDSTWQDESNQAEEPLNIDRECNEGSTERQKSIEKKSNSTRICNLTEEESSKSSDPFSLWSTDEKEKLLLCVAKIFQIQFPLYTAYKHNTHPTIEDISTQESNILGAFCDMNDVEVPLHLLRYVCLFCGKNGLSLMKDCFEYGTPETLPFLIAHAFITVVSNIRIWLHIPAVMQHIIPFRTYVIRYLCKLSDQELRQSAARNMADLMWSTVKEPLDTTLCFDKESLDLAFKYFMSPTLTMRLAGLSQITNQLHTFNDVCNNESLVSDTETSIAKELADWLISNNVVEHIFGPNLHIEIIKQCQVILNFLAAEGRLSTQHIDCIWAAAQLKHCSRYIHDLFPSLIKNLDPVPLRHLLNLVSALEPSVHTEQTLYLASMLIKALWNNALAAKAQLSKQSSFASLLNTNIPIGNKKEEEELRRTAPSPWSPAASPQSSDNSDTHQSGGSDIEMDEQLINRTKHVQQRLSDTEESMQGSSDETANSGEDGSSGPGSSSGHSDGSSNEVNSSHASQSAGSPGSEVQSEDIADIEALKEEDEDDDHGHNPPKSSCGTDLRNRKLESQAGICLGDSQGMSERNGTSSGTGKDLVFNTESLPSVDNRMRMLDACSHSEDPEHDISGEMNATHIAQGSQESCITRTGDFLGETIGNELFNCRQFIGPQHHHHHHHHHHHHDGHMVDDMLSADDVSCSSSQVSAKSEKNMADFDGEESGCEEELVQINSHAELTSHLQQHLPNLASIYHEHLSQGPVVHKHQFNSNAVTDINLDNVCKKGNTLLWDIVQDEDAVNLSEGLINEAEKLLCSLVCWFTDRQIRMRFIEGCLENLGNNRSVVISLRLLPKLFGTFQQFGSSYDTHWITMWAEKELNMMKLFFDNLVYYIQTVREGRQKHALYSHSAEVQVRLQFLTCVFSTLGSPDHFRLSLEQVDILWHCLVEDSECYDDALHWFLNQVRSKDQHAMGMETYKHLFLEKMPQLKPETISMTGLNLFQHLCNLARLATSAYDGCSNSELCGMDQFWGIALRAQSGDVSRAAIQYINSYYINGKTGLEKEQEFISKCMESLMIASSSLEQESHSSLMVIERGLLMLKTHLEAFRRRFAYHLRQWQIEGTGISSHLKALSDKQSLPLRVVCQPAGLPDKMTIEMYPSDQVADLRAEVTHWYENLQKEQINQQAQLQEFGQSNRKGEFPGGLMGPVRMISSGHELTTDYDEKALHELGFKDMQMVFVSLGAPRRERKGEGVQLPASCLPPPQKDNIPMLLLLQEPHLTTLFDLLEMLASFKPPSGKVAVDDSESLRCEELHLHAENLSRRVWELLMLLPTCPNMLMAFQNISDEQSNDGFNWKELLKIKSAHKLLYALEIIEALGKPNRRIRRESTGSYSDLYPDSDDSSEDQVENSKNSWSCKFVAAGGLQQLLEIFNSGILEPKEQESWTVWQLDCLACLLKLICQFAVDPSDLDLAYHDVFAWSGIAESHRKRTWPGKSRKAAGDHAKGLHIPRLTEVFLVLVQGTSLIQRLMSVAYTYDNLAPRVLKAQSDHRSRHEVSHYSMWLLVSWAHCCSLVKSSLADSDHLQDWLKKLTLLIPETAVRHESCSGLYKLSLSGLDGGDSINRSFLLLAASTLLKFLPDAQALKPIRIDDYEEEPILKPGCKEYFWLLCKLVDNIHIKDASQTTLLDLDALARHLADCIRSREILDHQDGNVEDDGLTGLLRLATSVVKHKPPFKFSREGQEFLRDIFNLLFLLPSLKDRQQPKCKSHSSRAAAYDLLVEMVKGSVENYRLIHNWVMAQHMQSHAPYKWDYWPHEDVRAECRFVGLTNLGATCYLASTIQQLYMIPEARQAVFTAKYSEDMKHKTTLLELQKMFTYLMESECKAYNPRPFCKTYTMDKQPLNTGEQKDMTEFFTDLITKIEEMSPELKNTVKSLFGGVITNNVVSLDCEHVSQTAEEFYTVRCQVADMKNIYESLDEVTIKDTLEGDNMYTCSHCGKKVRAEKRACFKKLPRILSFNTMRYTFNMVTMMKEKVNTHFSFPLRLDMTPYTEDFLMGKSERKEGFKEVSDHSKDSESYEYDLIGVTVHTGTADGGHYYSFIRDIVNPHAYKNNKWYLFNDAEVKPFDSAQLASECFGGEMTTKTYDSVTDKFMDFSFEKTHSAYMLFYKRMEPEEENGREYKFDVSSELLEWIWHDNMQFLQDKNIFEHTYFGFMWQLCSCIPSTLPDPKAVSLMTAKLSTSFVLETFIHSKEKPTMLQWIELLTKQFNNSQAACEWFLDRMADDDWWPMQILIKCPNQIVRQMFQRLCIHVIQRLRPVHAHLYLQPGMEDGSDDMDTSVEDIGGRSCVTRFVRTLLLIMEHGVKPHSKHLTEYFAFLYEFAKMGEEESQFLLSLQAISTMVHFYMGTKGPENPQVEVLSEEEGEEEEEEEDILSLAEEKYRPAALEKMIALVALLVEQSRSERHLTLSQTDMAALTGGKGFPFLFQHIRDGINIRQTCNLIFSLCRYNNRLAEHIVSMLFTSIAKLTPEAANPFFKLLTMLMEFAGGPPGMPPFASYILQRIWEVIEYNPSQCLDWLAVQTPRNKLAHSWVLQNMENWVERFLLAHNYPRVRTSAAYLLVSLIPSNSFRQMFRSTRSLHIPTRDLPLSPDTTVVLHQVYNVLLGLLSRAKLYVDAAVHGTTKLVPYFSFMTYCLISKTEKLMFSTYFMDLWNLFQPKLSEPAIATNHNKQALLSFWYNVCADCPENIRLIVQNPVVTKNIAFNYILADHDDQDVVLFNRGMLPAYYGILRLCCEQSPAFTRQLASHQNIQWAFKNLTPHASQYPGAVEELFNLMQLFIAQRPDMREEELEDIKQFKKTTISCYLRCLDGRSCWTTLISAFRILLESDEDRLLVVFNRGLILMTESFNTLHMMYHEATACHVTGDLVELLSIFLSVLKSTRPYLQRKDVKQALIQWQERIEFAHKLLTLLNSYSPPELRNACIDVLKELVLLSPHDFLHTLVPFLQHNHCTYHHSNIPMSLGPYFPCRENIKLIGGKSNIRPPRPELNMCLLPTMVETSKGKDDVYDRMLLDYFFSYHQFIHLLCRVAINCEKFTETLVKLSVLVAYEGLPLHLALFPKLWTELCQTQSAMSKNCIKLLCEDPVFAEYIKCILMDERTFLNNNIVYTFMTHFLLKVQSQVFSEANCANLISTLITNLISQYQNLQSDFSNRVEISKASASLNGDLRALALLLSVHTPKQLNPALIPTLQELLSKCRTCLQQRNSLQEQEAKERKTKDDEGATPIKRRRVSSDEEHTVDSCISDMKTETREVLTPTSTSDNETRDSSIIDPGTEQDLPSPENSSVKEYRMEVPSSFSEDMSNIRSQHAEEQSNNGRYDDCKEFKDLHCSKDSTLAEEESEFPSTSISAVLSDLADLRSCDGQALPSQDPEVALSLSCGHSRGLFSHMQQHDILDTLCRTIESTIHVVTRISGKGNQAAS
Outline: (§1)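 Labelled DUBs from HEK293T lysate were NeutrAvidin-enriched, digested with LysC and trypsin, and run by diaPASEF LC-MS/MS. Before that, each 495 µg sample in Tris/CHAPS/IGEPAL buffer with protease inhibitors was treated in triplicate with fragment at 200 µM or vehicle for 3 h, then with Biotin-Ahx-Ub-VS at 0.5 µM final for 1 h. Values are average log2 ratios of fragment over vehicle by unpaired t-test, based on global-median-normalised Spectronaut label-free quantities from proteins with ≥2 unique peptides.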

USP36 = molecular target: T1, USP36 (UniProt Q9P275)
T1 sequence (whole entry): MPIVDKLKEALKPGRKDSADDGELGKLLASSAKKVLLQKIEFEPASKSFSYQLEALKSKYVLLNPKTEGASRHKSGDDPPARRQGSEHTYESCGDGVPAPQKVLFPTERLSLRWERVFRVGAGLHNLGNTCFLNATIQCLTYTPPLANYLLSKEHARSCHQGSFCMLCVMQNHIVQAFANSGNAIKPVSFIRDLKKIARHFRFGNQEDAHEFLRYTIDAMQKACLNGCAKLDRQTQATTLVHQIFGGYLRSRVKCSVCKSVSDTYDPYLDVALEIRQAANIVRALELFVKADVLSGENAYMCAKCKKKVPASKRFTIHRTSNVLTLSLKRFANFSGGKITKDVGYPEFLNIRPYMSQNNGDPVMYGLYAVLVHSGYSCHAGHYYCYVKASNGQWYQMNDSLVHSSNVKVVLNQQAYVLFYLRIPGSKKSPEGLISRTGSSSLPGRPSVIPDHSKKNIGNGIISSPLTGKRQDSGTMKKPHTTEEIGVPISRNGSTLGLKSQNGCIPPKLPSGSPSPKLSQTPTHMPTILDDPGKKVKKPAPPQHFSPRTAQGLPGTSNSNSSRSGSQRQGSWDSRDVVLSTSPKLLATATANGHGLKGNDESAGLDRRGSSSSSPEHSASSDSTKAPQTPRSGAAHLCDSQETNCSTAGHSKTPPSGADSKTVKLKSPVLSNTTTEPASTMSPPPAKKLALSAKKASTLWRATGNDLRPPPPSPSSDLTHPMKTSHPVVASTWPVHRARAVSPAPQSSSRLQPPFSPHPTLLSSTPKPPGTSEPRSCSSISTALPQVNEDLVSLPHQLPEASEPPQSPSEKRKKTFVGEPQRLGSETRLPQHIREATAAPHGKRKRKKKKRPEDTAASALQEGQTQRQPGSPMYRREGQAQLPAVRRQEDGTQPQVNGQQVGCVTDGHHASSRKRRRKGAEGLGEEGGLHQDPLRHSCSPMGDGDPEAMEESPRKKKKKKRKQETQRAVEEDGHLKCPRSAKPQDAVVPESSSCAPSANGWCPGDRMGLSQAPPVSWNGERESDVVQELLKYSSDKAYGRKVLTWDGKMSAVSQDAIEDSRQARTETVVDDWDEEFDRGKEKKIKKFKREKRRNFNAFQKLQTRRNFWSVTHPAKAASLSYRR
Outline: as §1

USP38 = molecular target: T2, USP38 (UniProt Q8NB14)
T2 sequence (whole entry): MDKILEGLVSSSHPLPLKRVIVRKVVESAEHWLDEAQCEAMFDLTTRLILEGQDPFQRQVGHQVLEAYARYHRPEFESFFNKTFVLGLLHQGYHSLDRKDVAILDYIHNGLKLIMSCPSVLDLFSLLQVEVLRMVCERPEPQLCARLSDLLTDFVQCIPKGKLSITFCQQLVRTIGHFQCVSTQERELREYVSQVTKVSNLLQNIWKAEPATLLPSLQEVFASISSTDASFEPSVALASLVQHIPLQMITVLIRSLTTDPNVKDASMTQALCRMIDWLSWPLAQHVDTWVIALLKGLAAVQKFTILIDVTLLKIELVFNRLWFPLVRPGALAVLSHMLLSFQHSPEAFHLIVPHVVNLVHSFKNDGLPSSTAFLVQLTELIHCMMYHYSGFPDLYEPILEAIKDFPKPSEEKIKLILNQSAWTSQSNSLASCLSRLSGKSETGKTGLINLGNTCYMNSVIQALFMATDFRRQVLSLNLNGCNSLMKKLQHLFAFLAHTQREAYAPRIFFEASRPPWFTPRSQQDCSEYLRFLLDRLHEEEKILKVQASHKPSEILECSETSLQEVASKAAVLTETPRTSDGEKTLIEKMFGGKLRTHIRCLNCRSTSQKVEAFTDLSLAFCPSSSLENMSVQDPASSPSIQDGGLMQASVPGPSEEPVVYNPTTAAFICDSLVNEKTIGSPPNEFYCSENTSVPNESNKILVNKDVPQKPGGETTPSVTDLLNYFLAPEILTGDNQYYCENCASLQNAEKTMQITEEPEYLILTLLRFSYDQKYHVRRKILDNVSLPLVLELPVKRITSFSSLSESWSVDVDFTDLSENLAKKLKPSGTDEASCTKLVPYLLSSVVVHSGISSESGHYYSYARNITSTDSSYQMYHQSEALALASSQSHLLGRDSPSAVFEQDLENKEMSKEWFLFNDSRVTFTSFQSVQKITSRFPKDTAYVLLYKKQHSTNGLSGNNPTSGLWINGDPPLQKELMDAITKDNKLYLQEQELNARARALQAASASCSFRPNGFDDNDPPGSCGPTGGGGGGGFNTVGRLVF
Outline: as §1

USP39 = molecular target: T3, USP39 (UniProt Q53GS9)
T3 sequence (whole entry): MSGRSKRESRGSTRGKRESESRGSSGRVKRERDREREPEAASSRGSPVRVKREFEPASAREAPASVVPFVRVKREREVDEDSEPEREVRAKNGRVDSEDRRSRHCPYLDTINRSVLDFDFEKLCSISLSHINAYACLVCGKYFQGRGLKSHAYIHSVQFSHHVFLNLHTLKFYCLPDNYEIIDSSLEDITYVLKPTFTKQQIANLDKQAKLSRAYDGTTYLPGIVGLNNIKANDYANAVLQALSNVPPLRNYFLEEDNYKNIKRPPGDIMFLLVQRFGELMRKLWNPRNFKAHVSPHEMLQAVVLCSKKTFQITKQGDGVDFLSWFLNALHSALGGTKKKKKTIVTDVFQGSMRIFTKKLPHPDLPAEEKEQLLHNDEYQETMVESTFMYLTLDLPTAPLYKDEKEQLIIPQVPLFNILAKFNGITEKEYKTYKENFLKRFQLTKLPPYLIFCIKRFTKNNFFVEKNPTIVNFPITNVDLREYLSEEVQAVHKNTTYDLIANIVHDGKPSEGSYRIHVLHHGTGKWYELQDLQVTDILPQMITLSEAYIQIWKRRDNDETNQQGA
Outline: as §1

USP4 = molecular target: T4, USP4 (UniProt Q13107)
T4 sequence (whole entry): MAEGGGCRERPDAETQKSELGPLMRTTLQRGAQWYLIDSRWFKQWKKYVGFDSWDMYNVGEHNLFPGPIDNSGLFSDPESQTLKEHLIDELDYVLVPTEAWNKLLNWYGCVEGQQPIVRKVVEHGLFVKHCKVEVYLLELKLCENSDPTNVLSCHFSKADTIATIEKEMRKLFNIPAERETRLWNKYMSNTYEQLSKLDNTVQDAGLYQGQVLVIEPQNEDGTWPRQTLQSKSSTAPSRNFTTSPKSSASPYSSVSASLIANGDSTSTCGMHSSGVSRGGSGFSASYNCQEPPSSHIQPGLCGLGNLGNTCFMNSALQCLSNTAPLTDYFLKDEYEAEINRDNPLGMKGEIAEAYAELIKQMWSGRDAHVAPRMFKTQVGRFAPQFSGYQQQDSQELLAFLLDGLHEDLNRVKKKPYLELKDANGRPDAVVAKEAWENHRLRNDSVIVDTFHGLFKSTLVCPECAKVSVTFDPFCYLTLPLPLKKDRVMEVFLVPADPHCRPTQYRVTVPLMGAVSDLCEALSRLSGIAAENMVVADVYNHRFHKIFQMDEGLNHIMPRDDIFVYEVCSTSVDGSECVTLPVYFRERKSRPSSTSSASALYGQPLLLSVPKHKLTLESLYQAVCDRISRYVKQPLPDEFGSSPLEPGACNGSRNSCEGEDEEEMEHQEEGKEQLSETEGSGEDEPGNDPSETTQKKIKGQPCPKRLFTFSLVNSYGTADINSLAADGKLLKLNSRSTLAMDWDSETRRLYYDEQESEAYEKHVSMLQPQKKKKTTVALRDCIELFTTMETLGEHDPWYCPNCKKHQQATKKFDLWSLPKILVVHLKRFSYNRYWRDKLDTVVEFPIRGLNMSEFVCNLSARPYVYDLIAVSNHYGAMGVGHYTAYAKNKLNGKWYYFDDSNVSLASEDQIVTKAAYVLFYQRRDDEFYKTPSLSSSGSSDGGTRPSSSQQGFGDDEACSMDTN
Outline: as §1

Measured: log2 ratio of Biotin-Ahx-Ub-VS probe labelling

O=C(CCl)NCCC1=CCCCC1
inactive: USP34 0.0934 | USP36 -0.119 | USP38 -0.0475 | USP39 0.131 | USP4 0.0999
